Out of some 48,000 compounds screened, about 13,000 (27%) showed an effect of 50% or more. The list shows a part of the results.
Test system: Wolbachia pipientis
Assay: Anti-Wolbachia Cell-Based Screen
Format: functional
Set-up: scale not given: in the data most compounds retested in dose-response had high values
Conditions: 5 µM

Row | Structure (SMILES) | Percent Effect
1 | CC(NC(=O)N1CCN(c2ccccc2)CC1)c1nncn1C (centres undefined) | 1.482%
2 | COc1ccccc1OCc1cc(C(=O)N2CCCCCC2CO)n[nH]1 (centres undefined) | -25.79%
3 | c1cncc(CNc2ncnc3c2CCN(Cc2ccsc2)CC3)c1 | -11.45%
4 | CSc1ncc(CN2CC(Oc3c(C)cccc3C)C2)cn1 | -6.082%
5 | CC(C)(C)NC(=O)c1cnc(C(C)(C)C)s1 | 6.371%
6 | CCc1nnsc1C(=O)N(C)Cc1ccc(Br)o1 | 14.42%
7 | CN(Cc1cccc(OCCO)c1)Cc1cccc2ncccc12 | 95.97%
8 | CC(=O)N1CCCC1c1cc(N2CCN(C3CCCC3)CC2)cc(C)n1 (centres undefined) | 1.456%
9 | CC1=C(c2ccc(C(C)C)cc2)S(=O)(=O)N=C1N1CCc2ccccc21 | 127.3%
10 | COc1ccccc1N1CCCC(Nc2ncccn2)C1=O (centres undefined) | -13.39%
11 | Fc1ccccc1OC1CCN(CCn2cc3ccccc3n2)CC1 | 96.15%
12 | CCOC1CCCN(C(=O)c2cnc3c(cnn3C3CCCC3)c2)C1 (centres undefined) | -8.504%
13 | O=C(NC1CC1)N1CC[C@H]2[C@H]1CCN2c1nncs1.O=C(O)C(F)(F)F | 6.883%
14 | CC(=O)N(Cc1ncc(C)o1)C1CCN(Cc2cc(C)on2)C1 (centres undefined) | 118.6%
15 | CN(C)c1ccc(C(=O)N2CCN(C(=O)N3CCCCC3)CC2)nn1 | 6.871%
16 | CC(C)CNC(=O)N1CC[C@@H]2CN(Cc3cccnc3)S(=O)(=O)[C@@H]2CC1.O=C(O)C(F)(F)F | 96.93%
17 | Cc1oc(C(=O)O)cc1S(=O)(=O)Nc1ccc(Cl)c(Cl)c1 | -3.012%
18 | Cc1ccc(CN2CCCC3(COCCN(Cc4c[nH]nn4)C3)C2)s1.O=C(O)C(F)(F)F.O=C(O)C(F)(F)F (centres undefined) | -11.68%
19 | Cc1cccc(CN(Cc2cccnc2)C2CC(C)(C)NC(C)(C)C2)n1.O=C(O)CC(O)(CC(=O)O)C(=O)O | 68.09%
20 | CCN(C(=O)CN1CCN(CC(C)O)CC1)C1=CCCCC1 (centres undefined) | -11.46%
21 | Cc1cnc(CNC(=O)[C@@]23CCO[C@@H]2CCN(C2CCCC2)C3)cn1.O=C(O)C(F)(F)F | 116.3%
22 | COc1ccc(-n2ncc(C(=O)NCC3COC(C)(C)O3)c2N)cc1 (centres undefined) | -3.479%
23 | COc1ccc(-c2nc(CN3CC(n4nc(C)cc4C)C3)no2)cc1 | -0.6245%
24 | CCc1ccc(O)c(C(=O)NC2CCN(Cc3ccncc3)CC2)c1 | 19.96%
25 | Cc1ncsc1C(=O)NCc1cccs1 | -3.425%
26 | Cc1cccc(N(C)S(=O)(=O)c2cc(C(=O)O)cs2)c1C | -9.49%
27 | CC(C)(C)C(O)CN1CCN(C(=O)COCC2CC2)CC1 (centres undefined) | -3.893%

Row | Structure (SMILES) | Percent Effect
28 | O=c1[nH]c2c(-c3ccccn3)nsc2c(=O)n1C1CCCCC1 | 110.2%
29 | CCn1cnnc1CCNC(=O)c1ccc(F)c(Br)c1 | -6.891%
30 | CCc1nnc2n1CCN(C(=O)c1cnc(C3CC3)s1)C2 | -2.147%
31 | O=C(CCC1CCCO1)N1CCc2nc(-c3cnccn3)nc(O)c2C1 (centres undefined) | 116.1%
32 | CCNC(=O)NC1CN(Cc2ccncc2Cl)C[C@@H]1OC (some centres undefined) | -18.14%
33 | Cc1cc(N2CC[C@H](O)C2)n2nc(C)c(C)c2n1 | -7.079%
34 | COC(=O)c1sccc1S(=O)(=O)NCCc1ccoc1 | -8.727%
35 | O=C(c1cccnc1)N1C[C@@H]2CC[C@H](C1)N(Cc1cccc(Cl)c1F)C2 | -33.46%
36 | COc1ccc(C2=CCN(C(=O)C3CCN(C)C(=O)C3)CC2)cc1 (centres undefined) | -8.99%
37 | O=C(O)C(F)(F)F.O=C(O)C(F)(F)F.O=C(O)c1cc2c(nc1-c1ccsc1)CCN(C1CCOC1)CC2 (centres undefined) | -18.13%
38 | Cn1ccnc1SCCNC(=O)c1cc(S(N)(=O)=O)ccc1F | -8.563%
39 | CC(O)CN1CCc2[nH]nc(C(c3ccccc3)c3ccccc3)c2C1 (centres undefined) | 0.8234%
40 | CCOc1ccc(C(=O)CCC(=O)NCc2cncn2CC)cc1C | -8.028%
41 | O=C1[C@H]2CC[C@H](CN(Cc3nnc(C4CC4)o3)C2)N1Cc1cscn1 | 105.2%
42 | CN(C)CC(=O)N1CCc2ncnc(-c3ccsc3)c2CC1 | -2.469%
43 | COc1ccc(Br)cc1CN(C)C(C)c1nc(C(C)C)no1 (centres undefined) | 18.35%
44 | CC(C)C(=O)N1CCC2(CC1)NC(=O)[C@H]1CN(C(=O)N(C)C)C[C@H]12 | -23.47%
45 | COc1ncc(NC(=O)c2ccco2)c(OC)n1 | 4.719%
46 | Cc1cn[nH]c1C1COCCN1Cc1cscn1 (centres undefined) | 126.8%
47 | COCc1noc(C2(c3ccc(OC)cc3)CCOCC2)n1 | -14.42%
48 | Cc1nn2c(NCC(=O)NC3CC3)cc(-c3ccccc3)nc2c1C | 7.066%
49 | O=C1CCCN1CCCC(=O)N1CCCCC1c1ccc(F)cc1 (centres undefined) | -8.614%
50 | COc1ccc(-c2noc(-c3ccc(N4CCC[C@H]4CO)nc3)n2)cc1 | -7.045%
51 | Cc1cnn(C2CCCN(C(=O)CCc3c(C)noc3C)C2)c1 (centres undefined) | 114.5%
52 | COCCC(=O)N1CCCC([C@@H]2C[C@H](C(F)F)n3ncnc3N2)C1 (some centres undefined) | 128.9%
53 | CCN(CC)C(=O)CSc1nc2c(cnn2CCO)c(=O)[nH]1 | 123.9%
54 | O=C(NCC1CCOC1)Nc1ccc(OCC(F)(F)F)nc1 (centres undefined) | -13.99%

Source: ChEMBL document CHEMBL3988442, “University of Dundee, Small-Polar-MMV Screening Library” (2021)
